Results reported in PubChem BioAssay (Tox21).
The source made the active and inactive calls. The call rests on the fitted dose curve; in most records, active means well fitted curve in the direction sought with a large enough effect in the repeat runs; inconclusive means weak or mixed curves; inactive means flat fitted curve, though single readings scatter.
On the % scale 0 is the no-effect control and ±100 the full control effect.

Assay: qHTS assay to test for compound auto fluorescence at 535 nm (green) in HepG2 cells (AID 720675)
Conditions: green autofluorescence 485/535 nm, 1 h; series mostly up to 91.3 µM
Excerpt: National Center for Advancing Translational Sciences [NCATS]
NIH Chemical Genomics Center [NCGC]
U.S. Environmental Protection Agency [EPA]
National Institutes of Environmental Health Sciences [NIEHS]
National Toxicology Program [NTP]
U.S. Food and Drug Administration [FDA]
Compound auto fluorescence often interferes with screening of the compound library against various biological targets and signaling pathways. Some of these compounds may have fluorophoric properties. Such properties may interfere with the assay outputs resulting in false positives and/or negatives. To decrease such complications and ensure the compound activities are relevant in terms of biological response, the Tox21 10K compound library was screened for auto fluorescence.
From the fluorophores used as reporter signals in our screening assays, the auto fluorescence equivalencies of compounds against three fluorophores have been evaluated: Triamterene, Fluorescein and Rose Bengal sodium for blue, green and red fluorescence, respectively. The fluorescence intensities were measured using Excitation/Emission wavelengths at 405/460nm, 485/535nm and 540/590nm for blue, green and red labels, respectively. This assay includes the green fluorescence data.
Tox21 Assay Protocol Summary:
2,000 HepG2 cells in 5 uL of culture medium (MEM containing 10% FBS) per well were dispensed into black wall/clear bottom 1536-well plates using a Multidrop Combi Dispenser (ThermoFisher Scientific, Waltham, MA). The assay plates were incubated overnight at 37 C to allow cell attachment to the well bottom, followed by the transfer of 23 nL compound or DMSO vehicle by a pintool work station (Kalypsys , San Diego, CA). After the assay plates were incubated for 1 hr at 37 C and 5% CO2, fluorescence intensities in the assay plates were measured by an Envision (PerkinElmer, Shelton, CT) plate reader using three labels for measuring blue, green and red fluorescence at […] 460, 535 and 590 nm respectively.
In the case of `CC(C)(C)C(=O)c1ccccc1`, the outcome is reported as “inactive”. In the case of `Cc1cccc(C)c1NC(=O)CC12CCCN1CCC2`, the outcome is reported as “inactive”. For `CC1OC1C1CCC2(C)OC2C1` (stereo not given), the outcome was “inactive”. For `CCOC(=O)c1ccccc1`, the outcome was “inactive”. For `CC(=O)c1cnccn1`, the outcome was “inactive”. In the case of `CC(C)COC(=O)c1ccc(N)cc1`, the outcome is reported as “inactive”. For `CC(=O)NC(=O)c1ccccc1O`, the outcome was “inactive”. With `CCCCCCCCN1CCCC1=O` the outcome was “inactive”. In the case of `CCCCCCCCCCOc1cc2c(=O)c(C(=O)OCC)c[nH]c2cc1OCC`, the outcome is reported as “inactive”. In the case of `CN1CCN(c2cc3c(nn2)Oc2ccccc2N3C)CC1`, the outcome is reported as “inactive”. In the case of `CC(C(=O)O)c1cccc(Oc2ccccc2)c1` (stereo not given), the fluorescence, % of fluorescein control is reported as 0.0036% [at 18.6 µM] (inactive). With `CC(C)CC(C)(N)C#N` (stereo not given) the outcome was “inactive”. For `CCC1C(=O)OCC1Cc1cncn1C` (stereo not given), the outcome was “inactive”. In the case of `O=[N+]([O-])c1ccc(/C=N\O)o1`, the outcome is reported as “inactive”. With `CCN(Cc1ccccc1)c1ccccc1` the outcome was “inactive”. In the case of `CN(C)C(=O)Oc1ccc[n+](C)c1`, the outcome is reported as “inactive”. With `COc1ccccc1OCC1CNC(=O)O1` (stereo not given) the outcome was “inactive”. For `[Ca+2]`, the outcome was “inactive”. With `O=S(=O)(O)c1cccc2ccccc12` the outcome was “inactive”. In the case of `CC(C)(CCC(=O)O)C(=O)O`, the outcome is reported as “inactive”. For `CCN[C@@H]1C[C@H](N)[C@@H](OC2OC(CN)=CCC2N)[C@H](O)[C@H]1O[C@H]1OC[C@](C)(O)[C@H](NC)[C@H]1O` (stereo not given in full), the outcome was “inactive”. With `CC(C#N)(CCC(=O)O)N=NC(C)(C#N)CCC(=O)O` (stereo not given) the outcome was “inactive”. In the case of `CC1=CCC(O)(C(C)C)CC1` (stereo not given), the outcome is reported as “inactive”. With `O=C(O)CC(C(=O)O)S(=O)(=O)O` (stereo not given) the outcome was “inactive”. With `CC1(C)OC[C@@H](COC(=O)CCc2ccc(OC[C@@H](O)CNCCNC(=O)N3CCOCC3)cc2)O1` the outcome was “inactive”. With `CC(C)[C@H]1CC[C@@H](C)CC1=O` the outcome was “inactive”. In the case of `Nc1ccncc1N`, the outcome is reported as “inactive”. In the case of `O=C(c1ccccc1)C1(O)CCCCC1`, the outcome is reported as “inactive”. For `NO`, the outcome was “inactive”. For `C[N+]1(CC2COC(c3ccccc3)(c3ccccc3)O2)CCCCC1` (stereo not given), the outcome was “inactive”. With `CCCCCCCCCCCCCCCCCCO` the outcome was “inactive”. For `CC(C)(C#N)Nc1nc(Cl)nc(NC2CC2)n1`, the outcome was “inactive”. With `CC(N)C12CC3CC(CC(C3)C1)C2` (stereo not given) the outcome was “inactive”. With `CCNS(=O)(=O)c1ccc(C)cc1` the outcome was “inactive”. For `CC(CC=O)CC(C)(C)C` (stereo not given), the outcome was “inactive”. In the case of `CC(C)(C)c1ccc(-c2ccc(C(C)(C)C)cc2)cc1`, the outcome is reported as “inactive”. With `O=C(O)c1cn(C2CC2)c2cc(N3CCNCC3)c(F)cc2c1=O` the fluorescence, % of fluorescein control was 0.0071% [at 18.6 µM] (inactive). In the case of `CCN1CCOCC1`, the outcome is reported as “inactive”. With `O=C(O)Cc1csc(-c2ccc(Cl)cc2)n1` the outcome was “inactive”. In the case of `COc1c(N2CCNC(C)C2)c(F)cc2c(=O)c(C(=O)O)cn(C3CC3)c12` (stereo not given), the outcome is reported as “inactive”.
